Consider three compounds from PubChem BioAssay (EPA / NIEHS).

In general, AC50 refers to the midpoint of the concentration-response curve, whichever way the signal moves.

Inconclusive results are not listed. The source made the active and inactive calls. The calls were made as follows, unless noted: active = hit-call score of the fitted dose curve at least 0.9, where 1 is the maximum; inactive = score below 0.9.

A short description of test [1]: CCTE_Harrill_HTTr_Viability_MCF7: CCTE's 6-hour Cell Viability Assessment for the High-Throughput Transcriptomics (HTTr) Platform, in MCF-7 cells cultured in DMEM + 10% fetal bovine serum, Harrill Lab (AID 2284010). The method in brief: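 Eight-point concentration series, six-hour exposure. Propidium iodide exclusion imaged to assess membrane integrity as a cytotoxicity readout; bidirectional fitting was done with DMSO as negative control and activity baseline.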

Test [2] is described as follows: CCTE_Harrill_HTTr_CellCount_MCF7: CCTE's Cell Proliferation Assessment for the High-Throughput Transcriptomics (HTTr) Platform, Harrill Lab (AID 2284012; active = hit-call score of the fitted dose curve at least 0.9, where 1 is the maximum;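 also: intended direction is loss of nuclei count meaning fewer cells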). In short, it runs like this: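 For this full-screen endpoint, MCF-7 cultures received eight compound dilutions for six hours. Well nuclei counts from Hoechst imaging were analyzed relative to DMSO.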
Test [3] in a line: CCTE_Shafer_MEA_dev_firing_rate_mean: CCTE's Neural Network Formation Assay for Mean Firing Rate, Shafer Lab (AID 2284031). The method in brief: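 Extracellular spike frequency, AUC over DIV 5–12 recordings, in rat cortical neuron MEA cultures dosed from plating; loss direction vs DMSO.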
A short description of test [4]: CCTE_Shafer_MEA_dev_per_burst_spike_percent: CCTE's Neural Network Formation Assay for Percent of Spikes in a Burst, Shafer Lab (AID 2284032).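 Also: fitted as a decrease in burst spike percentage below DMSO baseline.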 In short, it runs like this:
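Value is trapezoidal AUC over recordings on days 5, 7, 9 and 12 of the well-mean fraction of spikes falling in single-electrode bursts; rat cortical cultures exposed continuously from plating, treatment renewed DIV 5 and 9, fitted downward against DMSO.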

The nature of test [5]: CCTE_Shafer_MEA_dev_active_electrodes_number: CCTE's Neural Network Formation Assay for Number of Active Electrodes, Shafer Lab (AID 2284040; active = hit-call score of the fitted dose curve at least 0.9, where 1 is the maximum;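 also: potency for loss of active electrodes versus DMSO so lower counts are hits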). The method in brief:
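Developing rat cortical networks on MEAs, exposed DIV 0–12. Value is the AUC of active-electrode counts (≥5 spikes/min) from days 5, 7, 9, 12, relative to DMSO.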

Test [6] can be described thus: CCTE_Shafer_MEA_dev_burst_rate: CCTE's Neural Network Formation Assay for Burst Rate, Shafer Lab (AID 2284042). The method in brief: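 Exposure ran continuously over 12 days of network development in rat cortical cultures, with compound refreshed during full media changes on DIV 5 and 9. Single-electrode bursts per recording time, well-mean over active electrodes, trapezoidal AUC across days 5–12, fitted downward relative to DMSO.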

The nature of test [7]: CCTE_Shafer_MEA_dev_per_burst_interspike_interval: CCTE's Neural Network Formation Assay for Burst Interspike Interval, Shafer Lab (AID 2284044). The method in brief: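 Primary rat cortical neurons on 48-well MEA plates, exposed from day 0 through day 12, treatment renewed at DIV 5 and 9. Within-burst interspike interval recorded days 5, 7, 9, 12, well-averaged, summarised as AUC; negative fit versus DMSO.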

Test [8] in a line: CCTE_Shafer_MEA_dev_burst_duration_mean: CCTE's Neural Network Formation Assay for Mean Burst Duration, Shafer Lab (AID 2284045). In short, it runs like this: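 Network-formation assay in primary rat cortical neurons; treatment spans twelve days of development. Mean burst duration per well is integrated by trapezoidal AUC and fitted in the loss-of-signal direction against DMSO baseline.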

A short description of test [9]: CCTE_Shafer_MEA_dev_interburst_interval_mean: CCTE's Neural Network Formation Assay for Mean Interburst Interval, Shafer Lab (AID 2284046).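 Also: well-mean interburst interval of bursting electrodes as AUC over four recording days; curve fitted for decrease in interburst interval relative to DMSO.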 In short, it runs like this:
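Primary rat cortical neurons on PEI-coated 48-well MEA plates (laminin added with cells at plating) (16 electrodes/well), exposed from plating day 0 with renewal at DIV 5 and 9. Mean inter-burst interval averaged over bursting electrodes, AUC across days 5, 7, 9, 12; DMSO baseline.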

Test [10] can be described thus: CCTE_Shafer_MEA_dev_inter_network_spike_interval_mean: CCTE's Neural Network Formation Assay for Mean Inter-network Spike Interval, Shafer Lab (AID 2284047). The method in brief:
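Mean time between consecutive network-spike peaks, recorded extracellularly (adaptive spike detection) on DIV 5, 7, 9 and 12, summarized as trapezoidal AUC. Rat cortical cultures on MEAs dosed continuously days 0–12, re-dosed at feeds; loss-of-signal fit relative to DMSO.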

Test [11] can be described thus: CCTE_Shafer_MEA_dev_network_spike_number: CCTE's Neural Network Formation Assay for Number of Network Spikes, Shafer Lab (AID 2284048).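 Also: synchronized bursts across electrodes counted on days 5 7 9 12 and integrated as AUC.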 In short, it runs like this:
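Extracellular recordings from 16-electrode wells track network formation in rat cortical cultures under continuous treatment from plating. The endpoint is network spike number, expressed as AUC across DIV 5–12 relative to DMSO vehicle.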

Test [12] is described as follows: CCTE_Shafer_MEA_dev_spike_duration_mean: CCTE's Neural Network Formation Assay for Mean Spike Duration, Shafer Lab (AID 2284051).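 Also: mean network spike duration pooled as area under curve over DIV 5 to 12 recordings; potency for a decrease in mean network spike duration versus DMSO.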 The method in brief:
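Spontaneous activity was recorded on days 5, 7, 9 and 12 from rat cortical cultures grown on microelectrode arrays and dosed continuously from day 0, with media and compound renewed after the DIV 5 and 9 recordings. Network-spike duration was collapsed by area under the curve.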

The nature of test [13]: CCTE_Shafer_MEA_dev_network_spike_duration_std: CCTE's Neural Network Formation Assay for Standard Deviation of Network Spike Duration, Shafer Lab (AID 2284052).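 Also: hits are decreases in network spike duration SD versus DMSO vehicle.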 In short, it runs like this: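 Network spike duration variability was collapsed across recordings on days 5, 7, 9 and 12 by trapezoidal area-under-curve and fitted downward against DMSO. Cultures were rat cortical neurons on PEI-coated MEA plates, dosed continuously from plating, refed with compound DIV 5/9.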

Test [14] can be described thus: CCTE_Shafer_MEA_dev_per_network_spike_spike_number_mean: CCTE's Neural Network Formation Assay for Mean Number of Spikes in a Network Spike, Shafer Lab (AID 2284053). The method in brief:
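Mean spike count within each network spike, taken in a 0.05 s window at its peak, was recorded on days 5, 7, 9 and 12 and integrated as trapezoidal area under the curve. Rat cortical cultures on MEA plates received continuous compound from day 0, refreshed at medium changes on DIV 5 and 9.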

Test [15] can be described thus: CCTE_Shafer_MEA_dev_per_network_spike_spike_percent: CCTE's Neural Network Formation Assay for Percent of Spikes in a Network Spike, Shafer Lab (AID 2284054). The method in brief: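 Developing networks of rat cortical neurons are dosed at day 0 and recorded extracellularly four times up to day 12. The endpoint is the area under the curve of percent spikes in network spikes, fitted in the negative direction relative to DMSO.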

The nature of test [16]: CCTE_Shafer_MEA_dev_LDH: CCTE's Lactate Dehydrogenase Assay for Cytotoxicity in the Neural Network Formation Assay, Shafer Lab (AID 2284068; active = hit-call score of the fitted dose curve at least 0.9, where 1 is the maximum;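 also: exposure for twelve days from plating with re-dosing on DIV 5 and 9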). In short, it runs like this: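 Primary rat cortical neurons were cultured on PEI-coated MEA plates and exposed from plating through day 12, with compound renewed at medium changes on DIV 5 and 9. LDH activity was read spectrophotometrically; loss of signal versus DMSO indicates reduced viability.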

Test [17] in a line: CCTE_Shafer_MEA_dev_AB: CCTE's Alamar Blue Assay for Cytotoxicity in the Neural Network Formation Assay, Shafer Lab (AID 2284083; active = hit-call score of the fitted dose curve at least 0.9, where 1 is the maximum;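 also: resazurin reduction fluorescence as viability of cultured neurons; twelve days of exposure from plating with re-dosing on DIV 5 and 9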). In short, it runs like this:
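Resazurin fluorescence, relative to DMSO, gauges viability after twelve days of exposure that began at plating of rat cortical neurons (1.5 x 10^5 cells/well, 48-well MEA); treatment renewed with full medium exchange on DIV 5 and 9.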
Background: The colour change of resazurin is a common sign of viable cells or microbes.

A short description of test [18]: CCTE_Shafer_MEA_dev_mutual_information_norm: CCTE's Neural Network Formation Assay for Mutual Information Normalization, Shafer Lab (AID 2284091).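 Also: mutual information between electrodes summarised as area under curve across four recording days; potency is for a decrease in mutual information relative to DMSO.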 The method in brief: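 Exposure of primary rat cortical neurons began at plating and ran to DIV 12, with full media and treatment renewal after DIV 5 and 9 recordings. Mutual information AUC (DIV 5–12) was analysed for loss versus DMSO.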

Test [19] can be described thus: CCTE_Shafer_MEA_dev_correlation_coefficient_mean: CCTE's Neural Network Formation Assay for Mean Correlation Coefficient, Shafer Lab (AID 2284093).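 Also: well mean pairwise spike train correlation integrated as AUC over recording days 5 to 12; potency fitted for loss of correlation relative to DMSO vehicle wells.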 In short, it runs like this:
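Primary rat cortical neurons on PEI-coated 48-well MEA plates (16 electrodes/well) were exposed from plating day 0 through DIV12, with compound renewed at DIV5 and 9. Pairwise spike correlations were averaged per well; trapezoidal AUC across DIV5, 7, 9, 12.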

A short description of test [20]: CCTE_Harrill_HTTr_Apoptosis_MCF7: CCTE's 6-hour Apoptosis Assessment for the High-Throughput Transcriptomics (HTTr) Platform, in MCF-7 cells cultured in DMEM + 10% fetal bovine serum, Harrill Lab (AID 2284011). In short, it runs like this:
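MCF-7 cells in DMEM + 10% FBS exposed 6 h to chemicals over an eight-point dilution series. Caspase-3/7 activation imaged by high-content CellEvent Green staining; fitted bidirectionally versus DMSO.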

In the case of `O=C1CCO1`, the outcome in test [1] and in [2] was inactive.

In the case of `NCCc1cc(O)c(O)cc1O`, the compound was classed as inactive in test [3], in [6], in [7], in [8], in test [9] and in [10]. Further, the compound was called inactive in test [11] and in [13]. Besides, the AC50 in test [4] was 6.25 µM (active); in test [5], 4.79 µM (active); in test [12], 5.15 µM (active); in test [14], 4.47 µM (active); in test [15] it was 10.1 µM (active); in [16], 6.82 µM (active). The AC50 in [17] is 9.87 µM (active); in [18] it was 3.2 µM (active); in [19] it was 5.28 µM (active).

As to `COCCOC(C)=O`, the outcome in test [1], in [20] and in test [2] was inactive.
